# Experimental data: PubChem BioAssay (NCATS)
# Inconclusive results are not listed. A call without a number means that no potency is given here. Active and inactive are the calls of the source. Calls follow the shape of the dose curve; as a rule, active = well fitted curve in the direction sought with a large enough effect; inconclusive = small, poorly fitted or top-dose-only effect, or another doubt; inactive = no such curve, though single readings can be large; an effect the other way counts as inactive or inconclusive.
# Target: Calcium and integrin-binding protein 1 (Homo sapiens) (UniProt Q99828)
# Test: Primary qHTS for Identification of Calcium Integrin Binding Protein 1 (CIB1) Competitor (AID 1508620);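 also: GST tagged CIB1 binding a fluorescein labelled alphaIIb integrin peptide tracer; top concentration of the series differs between compounds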
# Conditions: CIB1-GST / FITC-alphaIIb peptide fluorescence polarization; series mostly up to 114 µM
# In short: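 Fluorescence polarization competition: GST-tagged CIB1 (1 uM final) preincubated with compound 15 min at room temperature, then FITC-labelled alphaIIb peptide (100 nM final) added. After 15 min at room temperature, polarization read at Ex 480/Em 540.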
# Chain of Calcium and integrin-binding protein 1 (Homo sapiens) (Q99828 whole entry, looked up): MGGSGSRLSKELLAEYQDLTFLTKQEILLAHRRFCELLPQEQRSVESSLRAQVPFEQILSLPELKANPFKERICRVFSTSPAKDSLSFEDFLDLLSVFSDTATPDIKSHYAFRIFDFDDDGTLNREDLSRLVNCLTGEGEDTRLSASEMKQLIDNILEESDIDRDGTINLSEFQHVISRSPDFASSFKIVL
row,SMILES,Potency
1,CCOc1ccc(CCNC(=O)c2cc3sc(Cl)cc3n2C)cc1OCC,inactive
2,CC(=O)O[C@H]1CC[C@]2(C)[C@H]3CC[C@]4(C)Oc5oc(C)cc(=O)c5C[C@H]4[C@]3(C)CC[C@H]2C1(C)C,inactive
3,C=C[C@@]1(C)C=C2C(=O)C(O)=C3[C@](C)(C(=O)O)CC[C@@H]4C[C@]34[C@]2(O)C(=O)C1,inactive
4,CC(=O)O[C@H]1C[C@@](O)(C(C)C)[C@@H]2[C@@H](OC(=O)c3ccc(O)cc3)CC(C)=CC[C@@]12C,inactive
5,N#Cc1cc(-c2ccnc(Nc3ccc(N4CCOCC4)cc3)n2)ccc1OC1CCOCC1,inactive
6,Cc1cc(F)ccc1[C@H]1C[C@@H](N2CCN3C(=O)CC[C@H]3C2)CCN1C(=O)N(C)[C@H](C)c1cc(C(F)(F)F)cc(C(F)(F)F)c1,inactive
7,Cc1cc(C)c(S(=O)(=O)n2cc(C)cc2C)c(C)c1,inactive
8,CCc1ccccc1OC[C@@H](O)CN[C@H]1CCCc2ccccc21,inactive
9,C=C1[C@@H](OC(C)=O)CC[C@@]2(C)[C@@H](OC(C)=O)[C@H](OC(C)=O)C3=C(C)C[C@H](OC(=O)C(C)CC)[C@@H]([C@@H](OC(C)=O)[C@H]12)C3(C)C (stereo partly drawn),inactive
10,O=C1Cc2c([nH]c3ccc(Br)cc23)-c2ncccc2N1,inactive
11,O=C(c1ccc(OC(F)F)c(C#Cc2ccccn2)c1)N1Cc2cccnc2C1,inactive
12,Fc1ccc(CN2CCC(Nc3ccc(C(F)(F)F)nn3)CC2)cc1F,inactive
13,CCCc1cc(C)[nH]c(=O)c1CNC(=O)c1cc(-c2ccc(N3CCN(C(C)C)CC3)nc2)cc2c1cnn2C(C)C,inactive
14,COc1cc(CCc2cc(NC(=O)c3ccc(N4CC(C)NC(C)C4)cc3)n[nH]2)cc(OC)c1 (stereo not drawn),inactive
15,O=C(NCC1CCN(Cc2cccc(Cl)c2)CC1)[C@@H]1CCCN(c2ncnc3c2nc2n3CCCC2)C1,inactive
16,O=S(=O)(c1ccccc1)N(CC(F)(F)F)c1ccc(C(O)(C(F)(F)F)C(F)(F)F)cc1,inactive
17,Cc1nc2ccc(-n3ncc(C(=O)c4cc5ccccc5[nH]4)c3N)cc2[nH]1,inactive
18,COc1cc(O)cc(OC2OC(CO)C(O)C(O)C2O)c1 (stereo not drawn),inactive
19,COc1cc(/C=N\NC(=O)c2ccc3c(c2)OCO3)ccc1OCc1ccccc1,inactive

row,SMILES,Potency
1,Cc1[nH]c2ccc(F)cc2c1-c1nc2c3cccnc3c3ncccc3c2[nH]1,inactive
2,COc1cc(CCO)ccc1O[C@@H]1O[C@H](CO)[C@@H](O)[C@H](O)[C@H]1O,inactive
3,O=c1ccc2ccc(OCCCCN3CCN(c4cccc5sccc45)CC3)cc2[nH]1,inactive
4,C=C1CC[C@@H](O)[C@]2(C)CC[C@H]3C(=C)C(=O)O[C@@H]3[C@@H]12,inactive
5,Nc1cccc(CNC(=O)c2ccc(Oc3ccc(OCc4cccc(F)c4)cc3)nc2)c1,inactive
6,COc1cc(C[C@H]2C(=O)OC[C@@H]2Cc2ccc(OC)c(OC)c2)ccc1O,inactive
7,N#Cc1ccc2ncnc(NCCc3ccccc3)c2c1,inactive
8,Cc1cc(N2CCOCC2)ccc1Nc1nc(NC2CCCCC2)c2[nH]cnc2n1,inactive
9,COc1cc(/C=C2\CC[C@H]3COC[C@@H](c4cc(F)c(F)c(F)c4)N3C2=O)ccc1-n1cnc(C)c1,inactive
10,CC(C)OC(=O)N1CCC(Oc2ncnc3c2cnn3-c2ccc(S(C)(=O)=O)cc2F)CC1,inactive
11,Nc1nc2c(c(N3CC[C@@H](N)C3)n1)CCCc1ccccc1-2,inactive
12,O=C(Nc1nnc(-c2ccc3c(c2)OCCO3)o1)C1CCCCC1,inactive
13,Cc1ccccc1CN1CCn2c1nc1c(c2=O)CN(Cc2ccccc2)CC1,inactive
14,O=C(NS(=O)(=O)c1ccc(Br)s1)c1ccc(Cl)cc1Cl,inactive
15,CNc1nc(Nc2ccc(C(=O)N3CCOCC3)cc2OC)nc2[nH]cc(Cl)c12,inactive
16,CCn1c(-c2nonc2N)nc2c(C#CCO)ncc(OCCCN)c21,inactive
17,C=C1/C(=C/C=C2\CCC[C@]3(C)[C@@H]([C@H](C)/C=C/[C@H](O)C4CC4)CC[C@@H]23)C[C@@H](O)C[C@@H]1O,inactive
18,COc1ccc2[nH]c(=O)c3c(c2c1)OC(C)(C)C=C3,inactive

# Tested on: not listed separately
# Test: Primary qHTS for small molecule stabilizers of the endoplasmic reticulum resident proteome: Secreted ER Calcium Modulated Protein (SERCaMP) assay (AID 1508630)
# Conditions: SH-SY5Y GLuc-SERCaMP (Gaussia luciferase released on ER calcium loss) secretion, thapsigargin, luminescence; series mostly up to 38.4 µM
# In short: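 The SH-SY5Y reporter protocol was run at 3 concentrations up to 38.3 uM (primary) or 11 concentrations (follow-up): 16 h compound, 100 nM thapsigargin for 4 h, then extracellular luciferase luminescence.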
row,SMILES,outcome
1,CCc1ccccc1OC[C@@H](O)CN[C@H]1CCCc2ccccc21,inactive
2,O=S(=O)(c1ccccc1)N(CC(F)(F)F)c1ccc(C(O)(C(F)(F)F)C(F)(F)F)cc1,inactive
3,COc1cc(C[C@H]2C(=O)OC[C@@H]2Cc2ccc(OC)c(OC)c2)ccc1O,inactive
4,CN(C)CCCn1cc(C2=C(c3c[nH]c4ccccc34)C(=O)NC2=O)c2ccccc21,inactive
5,NC(=O)C[C@@H](N)C(=O)O,inactive
6,COc1ccc2[nH]c(=O)c3c(c2c1)OC(C)(C)C=C3,inactive
